Data: PubChem BioAssay AID1159580 (chemical genetic matrix, 2015)
The whole screen tested about 5,500 compounds, of which about 2,000 (36%) were called active. Another 18% or so got no clear call; they are omitted. Cut-off read from the data, not from the text of the source: active = normalized growth mostly below about 0.91 (no sharp cut-off); inconclusive = no clear call, values can overlap the other calls; inactive = mostly above about 0.92. The list shows a part of the results.

Experiment: chemical genetic growth profiling, strain panel (AID 1159580);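 note: tested at 20 µM; growth read once vehicle control cultures reached saturation at 30 °C; 1 = growth at the plate median or of vehicle wells; lower values mean less growth of the strain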
Conditions: growth OD

Measured: normalized growth

NC[C@H]1O[C@H](OC2[C@@H](N)C[C@@H](N)[C@H](O[C@H]3O[C@H](CO)[C@@H](O)[C@H](N)[C@H]3O)[C@H]2O)[C@H](O)[C@@H](O)[C@@H]1O (some centres undefined)
inactive: S. cerevisiae deletion strains, locus YJR066W, strain TOR1, active compounds read low 0.956 | S. cerevisiae deletion strains, locus YJR075W, strain HOC1, active compounds read low 0.996 | S. cerevisiae deletion strains, locus YKL009W, strain mrt4, active compounds read low 0.985 | S. cerevisiae deletion strains, locus YKL068W, active compounds read low 0.986 | S. cerevisiae deletion strains, locus YKL085W, strain MDH1 (second series), active compounds read low 0.98 | S. cerevisiae deletion strains, locus YKL085W, strain MDH1, active compounds read low 0.98 | S. cerevisiae deletion strains, locus YKL160W, strain elf1, active compounds read low 0.979 | S. cerevisiae deletion strains, locus YKR001C, strain vps1, active compounds read low 0.994 | S. cerevisiae deletion strains, locus YKR026C, strain gcn3, active compounds read low 0.998 | S. cerevisiae deletion strains, locus YKR091W, strain srl3, active compounds read low 1.01 | S. cerevisiae deletion strains, locus YLL001W, strain dnm1, active compounds read low 0.973 | S. cerevisiae deletion strains, locus YLL026W, active compounds read low 1.01 | S. cerevisiae deletion strains, locus YLL041C, strain sdh2, active compounds read low 0.999 | S. cerevisiae deletion strains, locus YLR027C, strain aat2, active compounds read low 1.01 | S. cerevisiae deletion strains, locus YLR039C, strain RIC1, active compounds read low 0.927 | S. cerevisiae deletion strains, locus YLR058C, strain SHM2, active compounds read low 0.978 | S. cerevisiae deletion strains, locus YLR102C, strain apc9, active compounds read low 0.984 | S. cerevisiae deletion strains, locus YLR113W, strain HOG1, active compounds read low 1 | S. cerevisiae deletion strains, locus YLR221C, strain rsa3, active compounds read low 1.01 | S. cerevisiae deletion strains, locus YLR258W, strain gsy2, active compounds read low 1 | S. cerevisiae deletion strains, locus YLR262C, strain YPT6 (second series), active compounds read low 0.994 | S. cerevisiae deletion strains, locus YLR262C, strain YPT6, active compounds read low 1.04 | S. cerevisiae deletion strains, locus YLR268W, strain sec22, active compounds read low 0.986 | S. cerevisiae deletion strains, locus YLR320W, strain mms22, active compounds read low 0.987 | S. cerevisiae deletion strains, locus YLR330W, strain CHS5, active compounds read low 0.993 | S. cerevisiae deletion strains, locus YLR342W, strain FKS1 (second series), active compounds read low 1 | S. cerevisiae deletion strains, locus YLR342W, strain FKS1, active compounds read low 0.995 | S. cerevisiae deletion strains, locus YLR357W, strain rsc2, active compounds read low 0.979 | S. cerevisiae deletion strains, locus YLR370C, strain arc18, active compounds read low 0.993 | S. cerevisiae deletion strains, locus YLR371W, strain rom2, active compounds read low 0.981 | S. cerevisiae deletion strains, locus YLR384C, strain iki3, active compounds read low 0.994 | S. cerevisiae deletion strains, locus YLR418C, strain cdc73, active compounds read low 0.97 | S. cerevisiae deletion strains, locus YML016C, strain PPZ1, active compounds read low 0.99 | S. cerevisiae deletion strains, locus YML032C, strain rad52, active compounds read low 0.984 | S. cerevisiae deletion strains, locus YML120C, strain ndi1, active compounds read low 0.999 | S. cerevisiae deletion strains, locus YML124C, strain tub3, active compounds read low 0.984 | S. cerevisiae deletion strains, locus YMR058W, strain fet3, active compounds read low 1 | S. cerevisiae deletion strains, locus YMR078C, strain ctf18, active compounds read low 0.969 | S. cerevisiae deletion strains, locus YMR125W, strain sto1, active compounds read low 0.973 | S. cerevisiae deletion strains, locus YMR129W, active compounds read low 0.997 | S. cerevisiae deletion strains, locus YMR205C, strain PFK2, active compounds read low 0.975 | S. cerevisiae deletion strains, locus YMR223W, strain ubp8, active compounds read low 0.957 | S. cerevisiae deletion strains, locus YMR231W, strain pep5, active compounds read low 0.993 | S. cerevisiae deletion strains, locus YMR263W, strain SAP30, active compounds read low 0.999 | S. cerevisiae deletion strains, locus YMR307W, strain GAS1, active compounds read low 1.03 | S. cerevisiae deletion strains, locus YNL067W, strain RPL9B, active compounds read low 0.997 | S. cerevisiae deletion strains, locus YNL071W, strain lat1, active compounds read low 0.998 | S. cerevisiae deletion strains, locus YNL153C, strain GIM3, active compounds read low 0.993 | S. cerevisiae deletion strains, locus YNL183C, strain NPR1, active compounds read low 0.969 | S. cerevisiae deletion strains, locus YNL209W, strain ssb2, active compounds read low 0.996 | S. cerevisiae deletion strains, locus YNL233W, strain BNI4, active compounds read low 0.993 | S. cerevisiae deletion strains, locus YNL248C, strain rpa49, active compounds read low 0.988 | S. cerevisiae deletion strains, locus YNL250W, strain rad50, active compounds read low 0.974 | S. cerevisiae deletion strains, locus YNL271C, strain bni1, active compounds read low 0.978 | S. cerevisiae deletion strains, locus YNL298W, strain CLA4, active compounds read low 0.97 | S. cerevisiae deletion strains, locus YNL307C, strain MCK1, active compounds read low 0.971 | S. cerevisiae deletion strains, locus YNL322C, strain KRE1 (second series), active compounds read low 0.986 | S. cerevisiae deletion strains, locus YNL322C, strain KRE1, active compounds read low 0.996 | S. cerevisiae deletion strains, locus YNR049C, strain mso1, active compounds read low 0.992 | S. cerevisiae deletion strains, locus YNR052C, strain pop2, active compounds read low 0.973 | S. cerevisiae deletion strains, locus YOL006C, strain TOP1, active compounds read low 0.968 | S. cerevisiae deletion strains, locus YOL012C, strain htz1 1.24 | S. cerevisiae deletion strains, locus YOL147C, strain pex11, active compounds read low 0.982 | S. cerevisiae deletion strains, locus YOR001W, strain rrp6, active compounds read low 1.02 | S. cerevisiae deletion strains, locus YOR061W, strain CKA2, active compounds read low 0.989 | S. cerevisiae deletion strains, locus YOR069W, strain VPS5, active compounds read low 0.989 | S. cerevisiae deletion strains, locus YOR070C, strain gyp1, active compounds read low 0.998 | S. cerevisiae deletion strains, locus YOR080W, strain dia2, active compounds read low 1 | S. cerevisiae deletion strains, locus YOR083W, strain WHI5, active compounds read low 0.988 | S. cerevisiae deletion strains, locus YOR106W, strain vam3, active compounds read low 0.976 | S. cerevisiae deletion strains, locus YOR136W, strain idh2, active compounds read low 0.984 | S. cerevisiae deletion strains, locus YOR144C, strain elg1, active compounds read low 0.987 | S. cerevisiae deletion strains, locus YOR184W, strain ser1, active compounds read low 0.971 | S. cerevisiae deletion strains, locus YOR231W, strain MKK1, active compounds read low 0.983 | S. cerevisiae deletion strains, locus YOR265W, strain rbl2, active compounds read low 1 | S. cerevisiae deletion strains, locus YOR270C, strain vph1, active compounds read low 1.02 | S. cerevisiae deletion strains, locus YOR290C, strain snf2, active compounds read low 0.949 | S. cerevisiae deletion strains, locus YOR316C, strain cot1, active compounds read low 0.98 | S. cerevisiae deletion strains, locus YPL051W, strain arl3, active compounds read low 0.992 | S. cerevisiae deletion strains, locus YPL078C, strain atp4, active compounds read low 0.992 | S. cerevisiae deletion strains, locus YPL106C, strain sse1, active compounds read low 0.998 | S. cerevisiae deletion strains, locus YPL240C, strain hsp82, active compounds read low 0.987 | S. cerevisiae deletion strains, locus YPL256C, strain CLN2, active compounds read low 0.994 | S. cerevisiae deletion strains, locus YPR119W, strain clb2, active compounds read low 0.977 | S. cerevisiae deletion strains, locus YPR141C, strain kar3, active compounds read low 0.962 | S. cerevisiae deletion strains, locus YPR163C, strain tif3, active compounds read low 0.978 | S. cerevisiae deletion strains, locus YPR167C, strain met16, active compounds read low 0.981 | S. cerevisiae deletion strains, strain wtn01, active compounds read low 0.989 | S. cerevisiae strains, strain wild type, active compounds read low 0.995
